The panel holds about 83,000 compounds, 20% with a hit somewhere; the sample as a whole holds those more often.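 Cells were grown in 96-well plates and exposed to the test compound at a single concentration for 48 hours; results are reported as percent growth, with values below 10 considered active.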 Calls of active or inactive are those of the source.
Legend:
Experiment in all cases: NCI-60 one-dose screen, 48 h (100 = growth as untreated, 0 = no growth, -100 = all killed)
Details in all cases: 10 µM unless noted
NCI-H23 lung = tested on: NCI-H23 lung
NCI-H226 lung = tested on: NCI-H226 lung
NCI-H322M lung = tested on: NCI-H322M lung
HOP-62 NSCLC = tested on: HOP-62 NSCLC
NCI-H460 lung = tested on: NCI-H460 lung
HOP-92 NSCLC = tested on: HOP-92 NSCLC
NCI-H522 lung = tested on: NCI-H522 lung
A549/ATCC NSCLC = tested on: A549/ATCC NSCLC
786-0 renal = tested on: 786-0 renal
COLO 205 colon = tested on: COLO 205 colon
DU-145 prostate = tested on: DU-145 prostate
K-562 leukemia = tested on: K-562 leukemia
MALME-3M melanoma = tested on: MALME-3M melanoma
MDA-MB-231 breast = tested on: MDA-MB-231 breast
RXF 393 renal = tested on: RXF 393 renal
SF-268 CNS = tested on: SF-268 CNS
SF-295 CNS = tested on: SF-295 CNS
SF-539 CNS = tested on: SF-539 CNS
UACC-257 melanoma = tested on: UACC-257 melanoma
M14 melanoma = tested on: M14 melanoma

Measured: growth

Cn1cc(-c2csc(-c3cn(CCN)c4ccccc34)n2)c2cccnc21
active: K-562 leukemia -44.3%
inactive: NCI-H23 lung 59.3% | NCI-H226 lung 66.4% | NCI-H322M lung 70.9% | HOP-62 NSCLC 40.1% | NCI-H460 lung 24.8% | HOP-92 NSCLC 37.6% | NCI-H522 lung 65.8% | A549/ATCC NSCLC 40% | 786-0 renal 46.7% | COLO 205 colon 20.7% | DU-145 prostate 75.6% | MALME-3M melanoma 68.2% | MDA-MB-231 breast 45.7% | RXF 393 renal 70.9% | SF-268 CNS 64.4% | SF-295 CNS 58.6% | SF-539 CNS 47.9% | UACC-257 melanoma 78.1% | M14 melanoma 43.4%

Clc1ccc2c(NCCNc3nc(-c4ccccc4)cc(-c4ccccc4)n3)ccnc2c1
active: NCI-H23 lung -47.3% | NCI-H226 lung -56.2% | NCI-H322M lung -10.5% | HOP-62 NSCLC -73.6% | NCI-H460 lung -73% | HOP-92 NSCLC -66.8% | NCI-H522 lung -69.9% | A549/ATCC NSCLC -75.2% | 786-0 renal -90.8% | COLO 205 colon -72.2% | DU-145 prostate -34.1% | K-562 leukemia -46.6% | MALME-3M melanoma -89.3% | MDA-MB-231 breast -80.9% | RXF 393 renal -88.2% | SF-268 CNS -59.7% | SF-295 CNS -75.8% | SF-539 CNS -81.1% | M14 melanoma -75.4%
inactive: UACC-257 melanoma 77.8%

Cc1cc(N=O)cc(C(C)(C)C)c1O
inactive: NCI-H23 lung 97% | NCI-H226 lung 85.8% | NCI-H322M lung 95.6% | HOP-62 NSCLC 90% | NCI-H460 lung 101% | HOP-92 NSCLC 73% | NCI-H522 lung 90.2% | A549/ATCC NSCLC 73.5% | 786-0 renal 103% | COLO 205 colon 92.3% | DU-145 prostate 103% | K-562 leukemia 98.2% | MALME-3M melanoma 88.4% | MDA-MB-231 breast 95.1% | RXF 393 renal 105% | SF-268 CNS 100% | SF-295 CNS 99% | SF-539 CNS 103% | UACC-257 melanoma 75.1% | M14 melanoma 92.2%

CCCCC[C@H]1CC=C2C(=O)C(Cl)=C[C@@H]2CC=CCCCC(=O)O[C@@H](CCCCC)CC=C2C(=O)C(Cl)=C[C@@H]2CC=CCCCC(=O)O[C@@H](CCCCC)CC=C2C(=O)C(Cl)=C[C@@H]2CC=CCCCC(=O)O1
inactive: NCI-H23 lung 58.4% [8 µM] | NCI-H226 lung 115% [8 µM] | NCI-H322M lung 96.2% [8 µM] | HOP-62 NSCLC 89.8% [8 µM] | NCI-H460 lung 91% [8 µM] | HOP-92 NSCLC 130% [8 µM] | NCI-H522 lung 25.1% [8 µM] | A549/ATCC NSCLC 90.6% [8 µM] | 786-0 renal 103% [8 µM] | COLO 205 colon 70.8% [8 µM] | DU-145 prostate 59.9% [8 µM] | K-562 leukemia 27.7% [8 µM] | MALME-3M melanoma 105% [8 µM] | MDA-MB-231 breast 53.1% [8 µM] | RXF 393 renal 79.2% [8 µM] | SF-268 CNS 73.1% [8 µM] | SF-295 CNS 106% [8 µM] | SF-539 CNS 88% [8 µM] | UACC-257 melanoma 76.3% [8 µM] | M14 melanoma 48.2% [8 µM]

N#C/C(=C\c1ccc(-c2ccc(Cl)cc2)o1)c1nc(-c2ccco2)cs1
inactive: NCI-H23 lung 93.9% | NCI-H226 lung 89.3% | NCI-H322M lung 91.6% | HOP-62 NSCLC 97.5% | NCI-H460 lung 96% | HOP-92 NSCLC 85.8% | NCI-H522 lung 90.6% | A549/ATCC NSCLC 91.9% | 786-0 renal 104% | COLO 205 colon 109% | DU-145 prostate 103% | K-562 leukemia 94.4% | MALME-3M melanoma 99.9% | MDA-MB-231 breast 85.3% | RXF 393 renal 108% | SF-268 CNS 101% | SF-295 CNS 92.9% | SF-539 CNS 94.7% | UACC-257 melanoma 104% | M14 melanoma 98.9%

CN1CCN(c2ccc3nc(-c4[nH]ncc4Nc4ncnc5[nH]ccc45)[nH]c3c2)CC1
inactive: NCI-H460 lung 21% | HOP-92 NSCLC 26.9% | A549/ATCC NSCLC 24% | UACC-257 melanoma 11.7%
active: NCI-H23 lung -1.38% | NCI-H226 lung -10.2% | NCI-H322M lung 1.88% | HOP-62 NSCLC -0.445% | NCI-H522 lung -4.39% | 786-0 renal 2.96% | COLO 205 colon -59.8% | DU-145 prostate 7.18% | K-562 leukemia 7.3% | MALME-3M melanoma -16.6% | MDA-MB-231 breast -13% | RXF 393 renal -71.7% | SF-268 CNS -9.53% | SF-295 CNS -1.58% | SF-539 CNS -43.6% | M14 melanoma 3.42%

Brc1ccc(Cn2nnnc2-c2ccn(-c3ccccc3)n2)cc1
active: NCI-H522 lung -1.66%
inactive: NCI-H23 lung 62.3% | NCI-H226 lung 62.8% | NCI-H322M lung 76.8% | HOP-62 NSCLC 74.3% | NCI-H460 lung 73.8% | HOP-92 NSCLC 63.8% | A549/ATCC NSCLC 67.8% | 786-0 renal 82.8% | COLO 205 colon 96.6% | DU-145 prostate 85.8% | K-562 leukemia 46.2% | MALME-3M melanoma 103% | MDA-MB-231 breast 73.5% | RXF 393 renal 87.1% | SF-268 CNS 73.2% | SF-295 CNS 50.5% | SF-539 CNS 80.8% | UACC-257 melanoma 28.8% | M14 melanoma 83.4%

CCCCN1CCCCn2c1nc1c2c(=O)n(C)c(=O)n1C
inactive: NCI-H23 lung 108% | NCI-H226 lung 104% | NCI-H322M lung 110% | HOP-62 NSCLC 103% | NCI-H460 lung 101% | HOP-92 NSCLC 95.7% | NCI-H522 lung 90.1% | A549/ATCC NSCLC 89% | 786-0 renal 100% | COLO 205 colon 114% | DU-145 prostate 105% | K-562 leukemia 91.2% | MALME-3M melanoma 116% | MDA-MB-231 breast 103% | RXF 393 renal 108% | SF-268 CNS 105% | SF-295 CNS 106% | SF-539 CNS 116% | UACC-257 melanoma 97% | M14 melanoma 106%

Cc1cc(N2CCOCC2)nc(N(CCCNc2ccnc3cc(Cl)ccc23)Cc2ccco2)n1
inactive: NCI-H23 lung 35.3% | NCI-H226 lung 74.7% | NCI-H322M lung 28.7% | HOP-62 NSCLC 12.9% | NCI-H460 lung 18.8% | HOP-92 NSCLC 34% | NCI-H522 lung 40.2% | A549/ATCC NSCLC 18.9% | 786-0 renal 42.1% | DU-145 prostate 52.6% | MALME-3M melanoma 53.6% | MDA-MB-231 breast 19.6% | RXF 393 renal 21.2% | SF-268 CNS 50.7% | SF-295 CNS 16.6% | UACC-257 melanoma 85%
active: COLO 205 colon 3.4% | K-562 leukemia 4.98% | SF-539 CNS -2.57% | M14 melanoma -3.48%

CCN1CCN(c2nc(C)cc(N(CCCNc3ccnc4cc(Cl)ccc34)Cc3ccco3)n2)CC1
inactive: NCI-H23 lung 62.2% | NCI-H226 lung 86.4% | NCI-H322M lung 63.5% | HOP-62 NSCLC 52.1% | NCI-H460 lung 39.9% | HOP-92 NSCLC 65.3% | NCI-H522 lung 71.6% | A549/ATCC NSCLC 50.4% | 786-0 renal 64.8% | DU-145 prostate 55.5% | MDA-MB-231 breast 11.6% | RXF 393 renal 48.5% | SF-268 CNS 55.7% | SF-295 CNS 51%
active: COLO 205 colon -21.2% | K-562 leukemia 8.16% | MALME-3M melanoma -6.8% | SF-539 CNS -63.5% | UACC-257 melanoma -2.43% | M14 melanoma -76%

Cc1oc(-c2ccccc2Cl)cc1C(=O)Nc1ccc(S(N)(=O)=O)cc1
inactive: NCI-H23 lung 96.4% | NCI-H226 lung 96.1% | NCI-H322M lung 102% | HOP-62 NSCLC 105% | NCI-H460 lung 107% | HOP-92 NSCLC 107% | NCI-H522 lung 97.3% | A549/ATCC NSCLC 105% | 786-0 renal 103% | COLO 205 colon 116% | DU-145 prostate 104% | K-562 leukemia 96.3% | MALME-3M melanoma 98.6% | MDA-MB-231 breast 93.3% | RXF 393 renal 111% | SF-268 CNS 104% | SF-295 CNS 104% | SF-539 CNS 95.4% | UACC-257 melanoma 95% | M14 melanoma 93.8%

CCSc1ncnc2c1ncn2C1OC(CO)C(O)C1O (stereo not given)
inactive: NCI-H23 lung 24.6% | NCI-H226 lung 62.9% | NCI-H322M lung 42.6% | HOP-62 NSCLC 21.1% | NCI-H460 lung 14.9% | HOP-92 NSCLC 33% | NCI-H522 lung 19.5% | A549/ATCC NSCLC 14.6% | 786-0 renal 24.1% | COLO 205 colon 20.8% | DU-145 prostate 22.7% | K-562 leukemia 15.9% | MALME-3M melanoma 53.5% | MDA-MB-231 breast 64.4% | RXF 393 renal 36.7% | SF-268 CNS 19.4% | SF-295 CNS 31.4% | SF-539 CNS 25.3% | UACC-257 melanoma 59.6% | M14 melanoma 29.6%

COC(=O)[C@]12CC[C@@H](C(/C=C/c3cccnc3)=N/O)[C@@H]1[C@H]1CC[C@@H]3[C@@]4(C)CC(=C/c5cccnc5)/C(=N/O)C(C)(C)[C@@H]4CC[C@@]3(C)[C@]1(C)CC2
inactive: NCI-H23 lung 43.1% | NCI-H226 lung 13.7% | NCI-H322M lung 76.5% | HOP-62 NSCLC 60% | NCI-H460 lung 36.8% | HOP-92 NSCLC 54.4% | NCI-H522 lung 43.3% | A549/ATCC NSCLC 44.6% | 786-0 renal 67.8% | COLO 205 colon 18% | DU-145 prostate 55.6% | K-562 leukemia 24.9% | MALME-3M melanoma 39.2% | MDA-MB-231 breast 45.5% | RXF 393 renal 67.1% | SF-268 CNS 56.7% | SF-295 CNS 30.6% | SF-539 CNS 72.3% | UACC-257 melanoma 59.1% | M14 melanoma 19.3%

C/C(=C(/c1ccccc1)c1ccc(N2C(=O)c3cccc4c(NCc5ccccc5)ccc(c34)C2=O)cc1)c1ccccc1
inactive: NCI-H23 lung 89.8% | NCI-H226 lung 89.1% | NCI-H322M lung 97.6% | HOP-62 NSCLC 100% | NCI-H460 lung 99.8% | HOP-92 NSCLC 89% | NCI-H522 lung 93.1% | A549/ATCC NSCLC 92.6% | 786-0 renal 103% | COLO 205 colon 112% | DU-145 prostate 101% | K-562 leukemia 85.8% | MALME-3M melanoma 96.3% | MDA-MB-231 breast 96.1% | RXF 393 renal 112% | SF-268 CNS 102% | SF-295 CNS 96.2% | SF-539 CNS 98.6% | UACC-257 melanoma 106% | M14 melanoma 89.1%
